# Measurements: the supplement of paper PMC11417369
# Whole data set: some 25,000 sequences, median “ln(normalized median fluorescence intensity)” near 6.7, cut for the highest 2% near 10. For the sample, the highest values were picked, then their nearest neighbours and some sequences at random.
# Tested on: PfHDP1 homeodomain (GST-tagged)
# Assay: gcPBM binding intensity (ln(normalized median fluorescence intensity)); higher = stronger DNA binding
# Outline: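 Probes on an Agilent 4 × 180k array were primer-extended, double-stranded and 36 bp long, taken from intergenic genomic regions, with negative controls added. GST-tagged P. falciparum DNA-binding domains from E. coli, about 25 μg on average, were applied to the array for 1 h in 1× PBS containing 1% milk, 0.2 mg/ml BSA, 0.5% salmon testes DNA and 0.03% Triton X-100. Binding intensity, obtained after Alexa488 anti-GST antibody detection and a 488 nm scan, is the highest Masliner-normalised natural-log median intensity across replicate spots of either probe orientation.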
row,Sequence,gcPBM binding intensity (ln)
1,GCTTATGCTCAATATTGTACTTTTTTTATTTATTCA [XGTACX_site8863],10.6
2,TATATATCTTTATGCACACACAAAGAAAATTTTCCT [CACACA_site7366],10.5
3,ATTTACATTATATTGAATATGCCATATTATATTATT [CACACA_negctrl_site811],6.59
4,AAATATTTTTTAATGTGTACATAGAACATATATATA [XGTACX_site3136],6.59
5,AGTATAAATAAATCATAAACATATATATATATATAT [GTGCAC_negctrl_site356],9.35
6,TTATATGCACTTTTTGCACACGTATGAATAACAAAA [CACACA_site1811],11.5
7,CATATACTTCTGTGCACACGAATATTTTTCTTCTTC [CACACA_site1407],11.2
8,ACACATATGCATATATGTACATAATATATTAAACTT [XGTACX_site5975],6.76
9,ATATATATATGTAATAGTACATATGATAGTTTGTCA [XGTACX_site1545],8.51
10,GCAAGGTCCACACTGGTGCATTAAAAATAAAATATA [GTGCAC_site9956],10.4
11,GTTTATGTATTATTATGTACGTATCATAATATATAT [XGTACX_site2385],6.87
12,AATTTAATATAATGCACACATAAAACAAAAACAAAA [CACACA_site529],10.5
13,ATAATTATAAAATAAACACACATATATATTTATATG [CACACA_site440],6.29
14,TTATGTTGTAAATGCACACATACATATACGCAGTTT [CACACA_site3015],9.92
15,ATAAAATATATATGCACACACATATATATTTCATAC [CACACA_site3547],10.2
16,TTCTAAAATTATATAGTGCAATTATATTAATTTTTC,8.98
17,TTTCAAAATGTGTAAAATAAAAATAATATCATTACA [TGCATGCA_negctrl_site521],6.42
18,TATACACATATATAAAGTACATATATGTGTAAAAAA [XGTACX_site8582],6.8
19,CATTTGCACACGCACACACACATAAAAAGAAAAATA [CACACA_site6297],10.8
20,ATATTTATTTATATTACACACATGTGCAATTAAACT [CACACA_site6928],10.7
21,CACTTTTTTTAAATGTGTACGTATATGAAAATATCA [XGTACX_site4854],6.38
22,GTGAAATATGCAAACACACACGAGAAAAATGTATAT [CACACA_site7488],6.99
23,TAAAAAAAAACATGTGCACACGTTTTATCTACATAA [CACACA_site2336],10.8
24,AAAATCTAATATAATGCACACATAAAAAAAAATCAA [CACACA_site9211],9.65

row,Sequence,gcPBM binding intensity (ln)
1,TTCTGCAGCAATGTTTTTTTTAAATATTTATATGGT [CACACA_negctrl_site1815],6.51
2,TATGAAAAAATATATACACACATAATAAAGGTATAT [CACACA_site3737],6.42
3,GTGTTTGAAAATAAAGCATGCAAATATATTTGAAAT [TGCATGCA_site386],7.23
4,GAGGTACATTAATTAGTGCATTAAAATTTTTATCCT,9.85
5,TGAAATTTTATTAATGTGCACATATATTTATTGTTC,10.8
6,AGAGGTAGAGAGAAAACATGCATAATGATTTTCATA [TGCATGCA_site958],6.1
7,CTATTTTATATGTGCACACATATACACCCACAAATA [CACACA_site1131],10.1
8,GTACACCTATAATATACACACAACAAATATGCACAT [CACACA_site6603],10.2
9,AAATAAATCTTATGCACACAAATAATTAATGAAACA [CACACA_site5011],10.6
10,TGCATAAATTTATGCACACATAAAAAAAAAAAAAAA [CACACA_site2923],10.4
11,CACACGCACGGACACACACACATATAAAATCTATAT [CACACA_site6428],7.73
12,ACATAAGATGAAAAATGTACATTCAAAAAATGAAAT [XGTACX_site3227],6.52
13,TATGTCAATTTTCATACATGCGCATAATCTTTATTT [TGCATGCA_site807],7.53
14,ATAATATATTATTATAGTACTTTATTTTATTTTATG [XGTACX_site2387],6.65
15,ATATATTAAAAACGATGTACCCTGAACTAAAAAAAA [XGTACX_site4986],6.52
16,TCTTTCTAAAGATGTAGTACAAAATAAATATAATAT [XGTACX_site6564],6.87
17,TAATAAAAAAAGTGCACACACATAATATATATATAT [CACACA_site3340],9.23
18,TTTGTTCATATTATTGTGCACTTAAACGTAACAAAA [GTGCAC_site9505],10.1
19,AATATTATTTATATTTGTACACAGTAATATAAAATA [XGTACX_site4884],6.25
20,TATGGAAGAAAATATACACACAAAAAAAAAAAATGT [CACACA_site1486],6.58
21,TGTATGTATTAATGCGCACACAAAAAATAACAATAT [CACACA_site1848],7.88
22,CATTATGTTGTAAATGCACACATACATATACACAGT [CACACA_site8990],9.81
23,TTTATGTATTTTTATGCACACATGCGTGGCTTATAT [CACACA_site4374],10.4
24,TATATATATTAAAAACGTACAAAATAAGAATTAATT [XGTACX_site5979],6.8

row,Sequence,gcPBM binding intensity (ln)
1,ATATTATACGCATATGTGCGCATACATTTTTTTGCA [GTGCAC_site9540],7.53
2,AACGGGTAATGCACAAAAAAAAAAAAATAAAATAAA [TGCATGCA_negctrl_site474],10.9
3,TTTTTCTTTATTAGCACACATAATATTATATATGTG [CACACA_site2629],7.1
4,AAGTTTATTATATATAAATTATTATATATATATATA [CACACA_negctrl_site189],9.02
5,ATCTAAAAATTTTACGCACACAAGTAAAAAAAAAAA [CACACA_site2485],7.14
6,TTATATTATATATATGTGCACATTTTTAAACTTGGA,10.7
7,ATTATGCACGGACACACACACACACCCCTAAAAAAT [CACACA_site5426],10.5
8,TAAGATGATATAGACTGTACATATTGAACTTACAAG [XGTACX_site4290],6.29
9,TATAAAGATATAAATGCACACGTATTAAAAAAAAAA [CACACA_site8223],8.22
10,ATTTGTATATACATATGTACACATGTAGGCTCATAA [XGTACX_site1709],6.92
11,ATATATGTATGTTAGACACACATATTATAATATGTT [CACACA_site116],6.5
12,ATAAAAATATTATAAGCACACATATATATATATATA [CACACA_site8781],9.54
13,GTAAATATGTTTATTAGTACACATATGAAAATAAAT [XGTACX_site5820],6.42
14,ATATCTATAATAAATACACACATTTATATAGATAAA [CACACA_site7518],6.38
15,TATGTATAAATATATGCACACATATATATATTTATA [CACACA_site9150],9.35
16,CTTATGTGCATACCTACACACTTACATATATATATA [CACACA_site8973],9.47
17,TAATATACTTAATACACACACGAATATTTATAAATA [CACACA_site6675],6.97
18,CAAAATATTTTTATAACACACATATATATAATGTGC [CACACA_site4767],6.52
19,TTGAACCTGATAAATACACACAATATAGATTTTTTT [CACACA_site7091],6.48
20,TATTTTTATATTTTTGCACACATTCTTTACTCTTCA [CACACA_site2211],10.6
21,ACAAATAAGTTTTGTAGTACTGTGTATATATATATA [XGTACX_site6901],8.95
22,AAAATATTCACGTGTACATATATATATATATATTAT [TGCATGCA_negctrl_site192],6.96
23,AAAAAATTAACGAGTGCACACATATTTAGATAAAAT [CACACA_site8958],10.7
24,TATAAACCTTTTTGCACGCACACAAAAAAAAAATAA [CACACA_site168],9.61

row,Sequence,gcPBM binding intensity (ln)
1,CACACGCACGAACACACACACACACGCGCACATATA [CACACA_site6304],8.54
2,ATTATATACATATATGCACACAAAAAAATATATATT [CACACA_site8508],9.93
3,ATTAAATGCACATATACACACACCCAATTTTAAGTT [CACACA_site3049],11.3
4,ATAAAAATATTGTCTAGTACATATTTATAATAAAAA [XGTACX_site7523],6.54
5,TATATTATTAATTAAGCACACATTATTTTTATAATA [CACACA_site3982],6.37
6,AGTGAGAAATACATAATAATACATTATGTGCATATT [XGTACX_negctrl_site247],10.7
7,AATGTAGAAATGGGTGCACACACATATATAATATAT [CACACA_site8799],10.2
8,TTAATTATCCATTTTGCACACATTTTAAAACATGAA [CACACA_site189],10.7
9,ATTGGGTACAAATACACACACATATAAATATTAATA [CACACA_site7173],6.68
10,AAAAATAGAGCAGCTCTCATATTTTTATGTGCAATA [CACACA_negctrl_site837],10.6
11,TTGTGCTTGATATCACGGACAAGCTCATATTATATA [XGTACX_site4553],6.03
12,TGTAAATTATAACGTGCACACATATTTAAAATGAAA [CACACA_site8915],9.88
13,AATATTCAATATAAAGTGCATTATTGTGGACCTAAT,8.94
14,TTATGAAAATATTTTTTTCGTTTGATGTATATGTTT [CACACA_negctrl_site1556],6.22
15,TTTTAAAAAAATATAATACACACCAAAAATATGCAC [CACACA_site2131],7.15
16,AAATTTTAATTAGACTGTACACATTTTAGAATAATT [XGTACX_site4819],6.17
17,CCTAGAAAAAAGAACTGTACATATATATATAAATAT [XGTACX_site1680],6.65
18,TCTTTCTTATTTTAATGATATTTATTCATTCCAGTT [CACACA_negctrl_site1679],6.52
19,AATTAGACATAATATACACACATATATTATATATAT [CACACA_site2691],6.91
20,ATTTTATTTAAATACACACACATATATATATTATAT [CACACA_site4607],7.14
21,GTATAATTATGTGCACGTACATATTTTATTATATAT [XGTACX_site8586],10.9
22,AATCATATTAGTATGGTGCAACATATATAAATATAT,11
